Screening results as filed in PubChem BioAssay.
The list is not random: actives were taken first. Their share in the collection is about 2.9%.
DRD3 agonist: qHTS of D3 Dopamine Receptor Agonist: qHTS; D(3) dopamine receptor (Homo sapiens), P35462; D3R DiscoveRx beta-arrestin cells, luminescence, 90 min; max activation, %; 410,000 compounds, 0.58% hits; AID 652048, 2013; in the data active = max activation above about 30%; note: 0% is about no effect
Target sequence (P35462 whole entry, looked up): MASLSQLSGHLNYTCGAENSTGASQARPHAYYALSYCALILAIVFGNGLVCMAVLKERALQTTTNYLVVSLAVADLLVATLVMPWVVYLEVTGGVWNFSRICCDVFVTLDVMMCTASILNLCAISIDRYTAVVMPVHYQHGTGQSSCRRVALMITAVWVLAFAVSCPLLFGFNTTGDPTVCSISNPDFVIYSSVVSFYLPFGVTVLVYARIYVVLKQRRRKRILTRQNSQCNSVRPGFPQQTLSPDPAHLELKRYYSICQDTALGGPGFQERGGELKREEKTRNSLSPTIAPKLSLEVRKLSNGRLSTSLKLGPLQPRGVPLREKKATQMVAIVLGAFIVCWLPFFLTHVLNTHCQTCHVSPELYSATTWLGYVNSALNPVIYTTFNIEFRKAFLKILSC
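Agonist-mode cell screen: cells plated at 1500/well and incubated overnight at 37 °C, then exposed to library compounds for 90 min at 37 °C. Detection reagent was added for 30–60 min at room temperature, and luminescence was read.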
B2AR arrestin: qHTS assay of beta-arrestin-biased ligands of beta2-adrenergic receptor | Potency, µM (highest dose often 46.1 µM), for the others: at the highest dose activation, usual class: activators | 330,000 compounds, 0.02% hits | Beta-2 adrenergic receptor (Homo sapiens), P07550 | beta-arrestin recruitment to beta2AR, cell-based reporter;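 note: potency is the fitted concentration of half-maximal effect; 0% = DMSO controls and full agonism = EC100 isoproterenol or metaproterenol; nearly all actives have a fitted effect of over 65% in size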
DRD3 antagonist: qHTS of D3 Dopamine Receptor Antagonist: qHTS; max response, negative = inhibition, %; D(3) dopamine receptor (Homo sapiens), P35462; 360,000 compounds, 2.5% hits; D3R cells, DiscoveRx beta-arrestin luminescence, antagonist mode; stronger effect = lower value; in the data active = max response below about -50%; inconclusive = no clear call, values can overlap the other calls; note: % is set by controls: 0 for no effect and ±100 for the full control effect
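Cells plated overnight at 1500 cells/well, then exposed to library compounds with dopamine controls for 90 minutes at 37 degrees C. DiscoveRx reagent added for 30–60 minutes at room temperature; luminescence read, quantitative HTS format.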
a7 integrin act: qHTS for Activators of Integrin-Mediated Alleviation for Muscular Dystrophy; alpha7betagal myoblasts, beta-gal FDG fluorescence, 48 h; Potency, µM (doses to about 38.3 µM), for inactives: at the top dose activation, actives largely listed as activators; 350,000 compounds, 0.064% hits; AID 624291, 2012;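 note: potency is the fitted concentration of half-maximal effect; 100% = response of the positive control SU9516; nearly all actives have a fitted effect of over 60% in size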
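alpha7betagal+/- myoblasts (passage 13, 250/well) treated 48 h at 37C with compounds at 1:260 dilution of DMSO stock. Lysed, then beta-galactosidase activity read as FDG fluorescence (ex 480/em 540) after 30 min, with pre-read for autofluorescence.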
mIDH1 inhibitor: qHTS for Inhibitors of mutant isocitrate dehydrogenase 1 (IDH1): qHTS. Isocitrate dehydrogenase [NADP] cytoplasmic (Homo sapiens), O75874. Potency, µM (highest dose often 76.6 µM), inactives show at the top dose activity change, negative = inhibition, hits mostly inhibitors. AID 602179, 2012. IDH1-R132H enzyme, NADPH consumption, diaphorase/resazurin fluorescence. 390,000 compounds, 0.093% hits; note: potency is the fitted concentration of half-maximal effect; % is set by controls: 0 for no effect and ±100 for the full control effect; nearly all actives have a fitted effect of over 65% in size
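IDH1-R132H (0.5 ug/mL) preincubated 30 min with compound, then NADPH (0.016 mM) and alpha-KG (2 mM) added; 80 min at RT, pH 7.5. Remaining NADPH coupled via diaphorase/resazurin to fluorescence (540/590 nm); concentration-response curves normalized to no-enzyme control.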
* marks the source's active call; other numbers are inactive results; ? = inconclusive; . = no result given; ! = a repeat was not active; [ ] = another dose, or the depositor's remark. Unless noted, calls come from the whole dose curve; as a rule, active = well fitted curve in the direction sought with a large enough effect; inconclusive = small, poorly fitted or top-dose-only effect, or another doubt; inactive = no such curve, though single readings can be large; an effect the other way counts as inactive or inconclusive.

SMILES | DRD3 agonist | B2AR arrestin | DRD3 antagonist | a7 integrin act | mIDH1 inhibitor
CC(=O)c1cc(NC(=O)c2ccc(Cl)cc2)c(=O)oc1/C=C/N(C)C | -4 | 0% | -72* | 5% | 3%
CC(Sc1nnc(-c2ccco2)n1C)C(=O)N1C(C)CCCC1C (configuration not stated) | 4 | 0% | 16 | -21% | 2%
Cc1ccc2nc(/C(C#N)=C\c3ccc([N+](=O)[O-])o3)[nH]c2c1 | 26 | 0% | -27 | -61% | 8%
COC(=O)C[C@H]1c2cc(F)cc(F)c2S(=O)(=O)N1C1CCN(Cc2ccccc2)CC1 | -66 | . | -69* | 0% | -3%
COc1ccc(CCN(C)C2CCCN(C(=O)c3sccc3C)C2)cc1OC (configuration not stated) | -11 | 0% | -64* | -31% | 3%
COc1ccc(CCNC(=O)CCCCCn2c(=O)[nH]c3cc(OC)c(OC)cc3c2=O)cc1OC | -18 | . | . | . | 7%
CCCOc1ccc(NC(=O)CC2C(=O)N(c3ccc(OC)cc3)C(=O)N2CCc2ccncc2)cc1 (configuration not stated) | 1 | . | . | . | 0%
CC(=O)c1ccc(NC(=S)Nc2cccc3ccccc23)cc1 | -14 | -1% | -10 | -29% | 4%
COc1cc(-c2nc3ccccn3c2NCc2ccccc2)ccc1SC1CCCCC1 | 87* | 0% | 118 | -35% | -7%
C[C@]12CCC(=O)C=C1CC[C@@H]1[C@@H]2[C@@H](O)C[C@@]2(C)[C@H]1CC[C@]2(O)C(=O)COC(=O)CCC(=O)O | -92 | 0% | -61*! | . | 4%
O=C(Nc1c(C(=O)Nc2cccc(F)c2)oc2ccccc12)c1cc2ccccc2o1 | 4 | . | . | . | 4%
O=C(NCC(c1ccc(F)cc1)N1CCOCC1)c1cccc(Br)c1 (configuration not stated) | 40* | 0% | -9 | -14% | -1%
O=C(/C=C/c1ccccc1)N1CCN(CCN2C(=O)c3cccc4cccc(c34)C2=O)CC1 | -16 | -1% | -96* | -8% | 8%
O=C1c2ccccc2S(=O)(=O)c2cc(C(=O)N3CCN(c4ccccc4)CC3)ccc21 | 3 | . | 4 | -16% | 1%
Cc1cccn2c(=O)nc(SCC(=O)N3CCC(Cc4ccccc4)CC3)nc12 | -35 | 0% | -59* | 16% | -2%
COc1ccc(C(CNC(=O)COc2ccccc2)N2CCCCC2)cc1 (configuration not stated) | -29 | -1% | -116* | -11% | 16%
COc1cccc(C2=CC(c3ccc(OC)c(OC)c3OC)n3ncnc3N2)c1 (configuration not stated) | -13 | . | . | . | -14%
COc1cccc(Nc2sc(C(=O)c3ccc(F)cc3)c(N)c2C(=O)NCc2ccc(C)cc2)c1 | 9 | . | . | . | -16%
Cc1ccc(C)c(CN2C(=O)c3ccccc3Sc3ccc(C(=O)NCc4ccco4)cc32)c1 | -3 | . | . | . | 9%
CC(=O)c1ccc(Nc2ccc([N+](=O)[O-])c3nonc23)cc1 | -6 | 1% | -12 | -43% | 8%
COc1ccc(N2CCN(Cc3nc4c(c(=O)n(C)c(=O)n4C)n3C(C)C)CC2)cc1 | 1 | . | . | . | -16%
CN1CCCCC1CCN1c2ccccc2Sc2ccc(S(C)=O)cc21 (configuration not stated) | -85 | 0% | -75* | . | 18%
CC(=O)Nc1ccc(N2CCC(C)CC2)c([N+](=O)[O-])c1 | 7 | 0% | -8 | 1% | 8%
N#C/C(=C\c1ccc(N2CCOCC2)o1)C(=O)NCC1CCCO1 (configuration not stated) | -1 | 0% | -82* | -5% | 2%
Cc1ccc(N=C2c3ccccc3C(=O)C2[N+](=O)[O-])cc1C (configuration not stated) | -4 | 0% | -58* | -10% | -2%
SMILES | DRD3 agonist | B2AR arrestin | DRD3 antagonist | a7 integrin act | mIDH1 inhibitor
COc1ccc(-c2nc(C#N)c(NCCN(C)C)o2)cc1 | -8 | . | -61* | -9% | -5%
CCOC(=O)Cn1c(=S)[nH]c2c(oc3ccc(Cl)cc32)c1=O | 0 | 0% | -68* | 3% | -7%
c1ccc(NC2=NCCN2CCC2CCCCC2)cc1 | -91 | -1% | -63* | -17% | -1%
CCOc1ccc(/C=N/NC(=O)c2ccccc2Cl)cc1CN1CC2CC(C1)c1cccc(=O)n1C2 (configuration not stated) | -94 | 0% | -85* | . | -21%
CCCC(=O)Nc1cc2nn(-c3ccc(OC)cc3)nc2cc1C | 43* | . | . | . | -11%
COc1cc2c(-c3cc(F)cc(F)c3)c(-c3ccsc3)oc(=O)c2cc1OC | 25 | 1% | 1 | 3% | -4%
COc1ccc(-c2nc(Cn3c(SCc4ccc(C)cc4)nc4cccnc43)c(C)o2)cc1OC | -9 | . | . | . | 15%
O=c1ccn([C@@H]2O[C@H](CNS(=O)(=O)c3csc(-c4ccno4)c3)[C@@H](O)[C@H]2O)c(=O)[nH]1 | 44* | . | 16 | 18% | -1%
Cc1cccc(CNC(=O)CCn2c(=O)c3cccn3c3ccc(F)cc32)c1 | -26 | . | . | . | -12%
Clc1ccc(Cl)c(OCCN2CCCC2)c1 | 0 | 0% | -75* | -1% | -9%
COc1cc(/C=N/N=C2/C(=O)Nc3ccccc32)cc(OC)c1O | -25 | 0% | -84* | 3% | 7%
Cc1c(C(=O)N2CCN(CCc3ccccc3)CC2)oc2ccccc12 | -26 | 0% | -86* | 12% | -1%
FC(F)(F)c1cnc(NNC(=S)Nc2cccnc2)c(Cl)c1 | -11 | 1% | -67* | 4% | 16%
Cc1ccc(NC(=O)c2ccc(Nc3c([N+](=O)[O-])cc([N+](=O)[O-])cc3[N+](=O)[O-])cc2)cc1 | -16 | -2% | -77* | -49% | 11%
Cc1coc2cc3oc(=O)c(CC(=O)NCCc4ccccc4)c(C)c3cc12 | 0 | . | . | . | -6%
COc1ccccc1CNC(=O)CSc1ncc2c(n1)-c1cc(Cl)ccc1N(Cc1ccccc1)S2(=O)=O | 2 | . | . | . | ?
O=c1[nH]c2ccccc2n1CCCN1CCN(C(c2ccccc2)c2ccccc2)CC1 | -18 | 0% | . | . | .
COc1cc(C2c3cc(O)c(OC)cc3CC(C(=O)O)C2CO)ccc1O (configuration not stated) | 71* | . | 4 | 0% | 13%
COc1ccc(OC(=O)N(C)C[C@@H]2OCc3cn(nn3)CCCC(=O)N([C@@H](C)CO)C[C@H]2C)cc1 | -5 | . | -17 | -4% | 13%
CN(C)CCCNC(=O)C[C@H]1C[C@H](C(=O)N2CCOCC2)[C@@]2(CCC3CCCC3)c3[nH]c4cc(CCC(=O)N(C)C)ccc4c3CCN2C1=O | 4 | 0% | 6 | 13% | 2%
